HP1b chromo inh: blocks HP1-beta chromodomain binding to methylated histone tails; P83916; AlphaScreen HP1-beta / biotin-H3K9me3 peptide binding; Potency, µM (titrated, usually from 114 µM), actives largely listed as inhibitors; hit rate 0.56% among 390,000; AID 540317; also: nearly all actives have a fitted effect of over 70% in size
Target sequence (P83916 whole entry, looked up): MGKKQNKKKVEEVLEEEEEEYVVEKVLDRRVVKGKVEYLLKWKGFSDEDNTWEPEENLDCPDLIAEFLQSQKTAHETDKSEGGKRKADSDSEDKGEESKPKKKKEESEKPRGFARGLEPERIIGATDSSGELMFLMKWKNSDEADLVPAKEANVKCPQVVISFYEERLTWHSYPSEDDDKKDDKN
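Compound inhibition of the preformed complex between 50 nM HP1-beta and 50 nM biotinylated H3K9me3 peptide was read by AlphaScreen. Buffer was PBS pH 7.4 with 0.01% Tween-20. Incubations ran 30 min at room temperature, with 10 ug/mL donor/acceptor beads.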
Six1-Eya2 inh: blocks human Six1 binding to Eya2; Q15475+O00167; AlphaScreen GST-Six1/His-Eya2 binding, biochemical; active compounds read low; activity change, % (no concentration beside the values); hit rate 0.56% among 360,000; AID 651725; in the data active = activity change below about -65%; inconclusive = mostly about -30% to -63%
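AlphaScreen with GST-Six1 and His-Eya2 (5X mix: 250 nM and 500 nM), glutathione donor and nickel acceptor beads; buffer 50 mM Tris pH 8.0, 300 mM NaCl, 1 mM TCEP; 1 h at 37 C in the dark.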
TDP1 block: blocks human tyrosyl-DNA phosphodiesterase 1 | Q9NUW8 | recombinant TDP1, AlphaScreen DNA substrate cleavage | Potency, µM (series often up to 130 µM), hits mostly inhibitors | hit rate 0.28% among 350,000 | AID 485290; also: nearly all actives have a fitted effect of over 40% in size
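AlphaScreen read-out: signal falls as enzyme removes the 3' tyrosine-FITC from a 5'-biotinylated DNA oligo (15 nM, 5 min, RT). Enzyme was E. coli-made recombinant Tdp1 at 1 nM, exposed to compound for 15 min beforehand; beads 10 ug/ml, 10 min.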
CtBP-E1A blk: blocks the CtBP interaction with E1A. AlphaScreen GST-E1A/His-CtBP binding, 1536-well; active compounds read low. activity change, % (concentration not given with the values). hit rate 0.49% among 340,000; in the data active = activity change below about -65%; inconclusive = mostly about -30% to -63%
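Homogeneous bead-based format: GST-tagged E1A captured on glutathione donor beads, His-tagged CtBP on nickel acceptor beads; compounds precede bead addition by 2 h at 37 °C.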
JMJD2A Tudor: inhibitors of human JMJD2A Tudor domain; O75164; AlphaScreen JMJD2A-Tudor / H3K4me3 peptide binding; Potency, µM (highest dose often 114 µM), usual class: inhibitors; hit rate 4.4% among 390,000; also: nearly all actives have a fitted effect of over 50% in size
BAZ2B inh: inhibitors of human BAZ2B bromodomain; Q9UIF8; AlphaScreen BAZ2B-H3K14Ac peptide displacement; Potency, µM (top dose mostly 114 µM), usual class: inhibitors; hit rate 4.4% among 360,000; also: nearly all actives have a fitted effect of over 60% in size
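AlphaScreen displacement: compounds (up to 110uM) incubated 30 min at room temperature with a preformed 50 nM BAZ2B/50 nM biotinylated H3K14Ac peptide complex in PBS pH 7.4 with Tween-20. Donor and acceptor beads at 10 ug/mL final added, 20 min light-protected before reading.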
Numbers stand for hits; n = inactive; u = inconclusive; x = no result given. Only some compounds are listed: those with a hit (about 5.3% of all), similar ones and a draw of the others. Unless noted, calls follow the shape of the dose curve; as a rule, active = well fitted inhibition curve with a large enough effect; inconclusive = small, poorly fitted or top-dose-only effect; inactive = no such curve, though single readings can be large or run the other way.

SMILES	HP1b chromo inh	Six1-Eya2 inh	TDP1 block	CtBP-E1A blk	JMJD2A Tudor	BAZ2B inh
CCOC(=O)c1cnc(-c2ccccc2O)nc1Cl	n	n	n	n	17.8µM	u
COc1ccc(CCn2c(=S)[nH]c(=O)c3c(C)cc(C)nc32)cc1OC	n	x	n	x	n	x
COc1ccc(S(=O)(=O)NNC(N)=S)cc1	n	n	n	n	8.9µM	x
CC(=O)c1ccc(NC(=O)c2ccc3nc(-c4ccco4)c(-c4ccco4)nc3c2)cc1	8.9µM	u	11µM	n	45µM	11µM
CCN(CC)CCCCn1c(-c2ccccc2)nc2c(NC3CCCCC3)nc(C)nc21	x	x	n	x	x	x
CCOC(=O)c1cnc(-c2ccccc2)nc1Oc1ccc(Cl)cc1	n	n	n	n	n	n
O=C1ON=C(c2ccccc2)/C1=C/c1ccccc1	n	n	x	x	n	n
CC(C)CC(=O)Nc1nc2c(s1)CC(C(C)(C)C)CC2 (stereo unspecified)	n	x	n	x	n	n
CC(=O)c1cc2c(cc1N/C(=N/S(=O)(=O)c1ccc(C)cc1)c1ccc(F)cc1)OCO2	n	x	n	x	n	n
CCC(C)NC(=O)Cn1c(=O)n(-c2ccc(OC)c(OC)c2)c(=O)c2ccccc21 (stereo unspecified)	n	x	n	x	n	n
O=[N+]([O-])c1cc(-c2ccc(C(=S)N3CCOCC3)o2)ccc1Cl	10µM	u	n	u	40µM	32µM
CCN(CC(=O)Nc1ccc(C(C)=O)cc1)CC(=O)Nc1ccc2c(c1)OCCO2	u	n	n	n	0.316µM	x
CCc1ccccc1NC(=O)C1CCCN(c2cnccn2)C1 (stereo unspecified)	n	x	n	x	n	n
CCOc1ccc(/C=C2/SC(=S)N(C(C(=O)O)c3ccccc3)C2=O)cc1OCC (stereo unspecified)	u	n	n	n	u	79.4µM
CC(=O)Oc1c(C)c2c3c(c1OC(C)=O)[C@@H](C)CC[C@@H]3[C@@H](C)C[C@H]2C=C(C)C	n	n	n	n	n	n
COc1ccc(-c2csc(NC(=O)CSc3nc(C)nc4sc(C(=O)O)c(C)c34)n2)cc1	22µM	n	n	n	22µM	50µM
CCCOC(=O)c1ccc(Nc2nc3ccccc3nc2-n2nc(C)cc2C)cc1	n	x	n	x	n	n
O=C(O)CSc1nnc(-c2ccc(Cl)cc2Cl)n1-c1ccccc1	n	n	n	n	n	n
Nc1[nH]c(=O)nc2c1ncn2C1OC(CO)C(O)C1O (stereo unspecified)	n	x	n	x	n	x
COc1cccc(C(=O)c2cn(CC(=O)Nc3cccc(Cl)c3C)c3nc(C)ccc3c2=O)c1	n	x	n	x	n	n
CC1CCCN(Cc2cccc(Oc3ccccc3)c2)C1 (stereo unspecified)	n	n	n	n	n	n
CCOc1ccc(-n2c(-c3ccco3)n[nH]c2=S)cc1	u	n	n	n	5.6µM	u
Oc1ccccc1/C=N/NC(=S)NC1CC2CCC1C2 (stereo unspecified)	n	-85.0	n	-84.4	u	u
COc1ccc(C)cc1NC(=O)COCc1cc(-c2ccc(F)cc2)on1	n	x	n	x	n	n
Cc1ccc(S(=O)(=O)CCC(=O)c2cccc([N+](=O)[O-])c2)cc1	45µM	n	n	n	28µM	n
SMILES	HP1b chromo inh	Six1-Eya2 inh	TDP1 block	CtBP-E1A blk	JMJD2A Tudor	BAZ2B inh
Cc1ccc(NC(=O)CCl)cc1S(=O)(=O)N1CCCCCC1	n	n	n	n	n	x
CCc1c(C)sc(NC(=O)CC#N)c1C#N	n	u	x	-67	u	n
O=C(O)CNc1ccccc1C(=O)O	n	n	x	n	56µM	u
C=CCn1c(SCC(=O)c2cccs2)nnc1-c1cccc(OC)c1	n	n	n	n	89.1µM	n
Cc1ccc(CNC(=O)CSc2ncc(S(=O)(=O)c3ccc(C)c(Cl)c3)c(=O)[nH]2)cc1	n	x	n	x	n	n
COc1cc(/C=C2\SC(=O)N(c3ccc(Cl)cc3)C2=O)cc([N+](=O)[O-])c1O	u	n	n	n	7.9µM	7.1µM
CC(C)(CN1CCc2ccccc2C1)NS(=O)(=O)c1ccccc1	u	n	x	n	3.2µM	n
O=c1c(O)c(-c2ccccc2O)oc2cc(O)cc(O)c12	x	x	n	x	x	x
c1ccc(COc2ccc(-c3sc(Nc4ccccc4)n[n+]3-c3ccccc3)cc2)cc1	x	x	x	x	x	44.7µM
CCN1CCN(Cc2oc(CO)cc(=O)c2O)CC1	n	n	n	n	12.6µM	50.1µM
c1ccc2c(Nc3nc4c(s3)CCCC4)cccc2c1	u	n	n	n	n	50µM
O=S(=O)(NCC(c1ccco1)N1CCN(c2ccccc2F)CC1)c1ccccc1 (stereo unspecified)	n	n	n	n	n	n
Cc1nn(C)c(=S)[nH]c1=S	n	n	x	n	n	x
O=C(CCNc1cccc(F)c1)c1cccc([N+](=O)[O-])c1	n	u	n	n	u	35µM
Cc1ccc([N+](=O)[O-])cc1N=C(c1ccc([N+](=O)[O-])cc1)N1CCOCC1	u	n	n	n	79µM	u
CC1CCN(C(=O)CN2c3ccc(C(C)C)cc3-c3ccccc3S2(=O)=O)CC1	n	x	n	x	n	n
O=C(COC(=O)[C@H](Cc1c[nH]c2ccccc12)NC(=O)c1ccc(Cl)cc1)Nc1ccc2c(c1)OCO2	n	n	n	n	u	56µM
CCc1cccc(OCCCCNCCOC)c1	u	n	n	n	7.1µM	x
COC(=O)C1=C(O)/C(=C\c2ccc(CNS(=O)(=O)c3ccc(Cl)cc3)o2)N=C1C	n	n	n	n	n	u
COc1ccccc1-n1c(CNC(=O)c2cccc([N+](=O)[O-])c2C)n[nH]c1=S	n	n	n	n	20µM	n
Brc1ccccc1OCCN1CCOCC1	u	n	n	n	3.16µM	u
CN(/N=C/c1cc(Cl)cc(Cl)c1O)c1c(Cl)cccc1[N+](=O)[O-]	u	n	n	n	40µM	10µM
CCC(=O)C1=C(c2ccc(F)cc2)N(C(=O)CC)n2cnnc2S1	n	x	n	x	n	n
CCC(=O)N1CCc2cc(CNC(=O)c3ccc(F)cc3)ccc21	n	x	n	x	n	n
Cc1ccc(C)c(N2CCN(C(=O)c3cc(S(=O)(=O)N4CCCCC4)cn3C)CC2)c1	n	x	n	x	u	n
O=C(NCCCn1ccnc1)C(F)(F)C(F)(F)C(=O)NCCCn1ccnc1	n	n	n	n	u	20µM
CC(=O)c1ccc(NC(=O)c2nc(-c3ccc(Cl)cc3)n3c2CCCCC3)cc1	n	x	n	x	u	u
CCOCCCNC(=O)c1c(NC(=O)c2cc(=O)c3ccccc3o2)sc2c1CCC2	n	x	n	x	n	n
Cc1cccc2c(N)c3c(nc12)N(C)CC3	n	n	x	x	18µM	50µM

Source: PubChem BioAssay (National Center for Advancing Translational Sciences (NCATS))
